The values below come from PubChem BioAssay (EPA / NIEHS).

For assay [1], the target named is Retinoic acid receptor RXR-alpha (Homo sapiens) (UniProt P19793). Briefly: TOX21_TR_RXR_BLA_Agonist_Followup_ratio: Tox21 Thyroid Hormone Receptor beta Retinoid X Receptor alpha (RXRa) Agonism Beta-lactamase (BLA) Follow-Up Assay, Ratio (AID 2283968; active = hit-call score of the fitted dose curve at least 0.9, where 1 is the maximum). The method, boiled down: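 Agonist mode: compounds given to RXRa-bla HEK293T cells at 11 concentrations, triplicate, 16 h at 37C/5% CO2. Readout is the 460:530 nm blue/green ratio after 2 h substrate loading at room temperature; DMSO baseline, 9-cis retinoic acid control.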
Retinoic acid receptor RXR-alpha (Homo sapiens), sequence (P19793 whole entry, looked up): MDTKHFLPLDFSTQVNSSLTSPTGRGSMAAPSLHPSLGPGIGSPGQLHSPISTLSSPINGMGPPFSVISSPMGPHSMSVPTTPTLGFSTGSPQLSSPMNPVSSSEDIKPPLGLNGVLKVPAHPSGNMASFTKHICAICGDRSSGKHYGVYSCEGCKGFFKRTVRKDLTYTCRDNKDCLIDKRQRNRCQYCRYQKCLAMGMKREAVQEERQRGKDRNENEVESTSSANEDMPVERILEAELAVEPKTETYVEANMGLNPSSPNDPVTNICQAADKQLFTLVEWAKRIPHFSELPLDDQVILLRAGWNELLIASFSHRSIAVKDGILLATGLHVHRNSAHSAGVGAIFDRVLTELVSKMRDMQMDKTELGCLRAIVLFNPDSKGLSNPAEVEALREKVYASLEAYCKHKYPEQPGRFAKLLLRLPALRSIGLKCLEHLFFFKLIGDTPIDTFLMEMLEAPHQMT

Assay [2] is described as follows: TOX21_TR_RXR_BLA_Agonist_Followup_viability: Viability Assessment in the Tox21 Thyroid Hormone Receptor beta Retinoid X Receptor alpha (RXRa) Agonism Beta-lactamase (BLA) Follow-Up Assay (AID 2283970; active = hit-call score of the fitted dose curve at least 0.9, where 1 is the maximum). The essentials:
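CellTiter-Glo ATP luciferase read-out of cell viability, multiplexed with the beta-lactamase reporter run. RXRa-bla HEK293T cells in charcoal-stripped serum medium were exposed 16 h at 37C; data fitted both directions relative to DMSO.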

Assay [3] is described as follows: CCTE_Harrill_HTTr_Viability_MCF7: CCTE's 6-hour Cell Viability Assessment for the High-Throughput Transcriptomics (HTTr) Platform, in MCF-7 cells cultured in DMEM + 10% fetal bovine serum, Harrill Lab (AID 2284010). The essentials:
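Propidium iodide exclusion, imaged by high-content analysis, gauged viability after a six-hour exposure across eight concentrations. Cells were MCF-7 grown in DMEM with 10% fetal bovine serum; fits run in both directions against DMSO.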

Assay [4] can be described thus: CCTE_Harrill_HTTr_Apoptosis_MCF7: CCTE's 6-hour Apoptosis Assessment for the High-Throughput Transcriptomics (HTTr) Platform, in MCF-7 cells cultured in DMEM + 10% fetal bovine serum, Harrill Lab (AID 2284011). The essentials:
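High-content imaging of CellEvent Caspase 3/7 Green signal follows a six-hour exposure, with eight concentrations per chemical. MCF-7 cells grown in DMEM plus 10% fetal bovine serum; activity fitted in both directions against DMSO.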

The target of assay [5] is Nucleoli Translocation, AR (gene 367) (UniProt P10275). Briefly: UPITT_HCI_U2OS_AR_TIF2_Nucleoli_Antagonist: University of Pittsburgh U2OS Androgen Receptor-Transcriptional Intermediary Factor 2 (AR-TIF2) Antagonism High Content Imaging Assay for Nucleoli Translocation (AID 2283997; active = hit-call score of the fitted dose curve at least 0.9, where 1 is the maximum). The method, boiled down: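 Compounds are added at 20 uM final concentration in 0.2% DMSO to U2OS cells carrying AR-RFP and TIF2-GFP fusions. Nucleolar AR-RFP fluorescence is then quantified by automated imaging. Antagonism is fitted positively against DHT baseline.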
Nucleoli Translocation, AR (gene 367), sequence (P10275 whole entry, looked up, the tested form may be a part): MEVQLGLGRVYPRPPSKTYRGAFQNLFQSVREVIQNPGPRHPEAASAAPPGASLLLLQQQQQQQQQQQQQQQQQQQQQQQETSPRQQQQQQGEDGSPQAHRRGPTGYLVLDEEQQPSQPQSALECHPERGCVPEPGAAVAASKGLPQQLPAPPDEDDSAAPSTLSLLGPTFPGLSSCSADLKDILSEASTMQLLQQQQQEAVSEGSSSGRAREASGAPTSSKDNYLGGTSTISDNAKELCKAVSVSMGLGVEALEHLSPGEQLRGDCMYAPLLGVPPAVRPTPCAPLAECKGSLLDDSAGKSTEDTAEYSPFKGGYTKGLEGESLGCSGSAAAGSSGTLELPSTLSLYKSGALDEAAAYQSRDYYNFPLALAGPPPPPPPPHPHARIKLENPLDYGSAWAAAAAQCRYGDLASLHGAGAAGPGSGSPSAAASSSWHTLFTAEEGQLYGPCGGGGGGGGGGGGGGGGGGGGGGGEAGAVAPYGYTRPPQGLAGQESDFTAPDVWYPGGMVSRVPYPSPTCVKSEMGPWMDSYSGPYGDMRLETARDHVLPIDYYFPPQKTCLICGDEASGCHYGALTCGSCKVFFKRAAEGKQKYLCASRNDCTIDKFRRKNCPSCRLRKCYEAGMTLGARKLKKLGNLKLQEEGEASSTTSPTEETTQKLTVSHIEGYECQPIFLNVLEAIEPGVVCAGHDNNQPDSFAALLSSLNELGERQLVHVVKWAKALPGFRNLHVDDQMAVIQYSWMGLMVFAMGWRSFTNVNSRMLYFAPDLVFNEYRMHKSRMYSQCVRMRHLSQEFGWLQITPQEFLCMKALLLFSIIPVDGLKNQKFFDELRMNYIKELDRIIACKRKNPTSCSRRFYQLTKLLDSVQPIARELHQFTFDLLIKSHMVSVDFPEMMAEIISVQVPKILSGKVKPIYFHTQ

Assay [6] addresses Ratio of Nucleoli Translocation and Cytoplasm, AR (gene 367) (UniProt P10275). Briefly: UPITT_HCI_U2OS_AR_TIF2_Nucleoli_Cytoplasm_Ratio_Antagonist: University of Pittsburgh U2OS Androgen Receptor-Transcriptional Intermediary Factor 2 (AR-TIF2) Antagonism High Content Imaging Assay for Ratio of Nucleoli Translocation and Cytoplasm (AID 2283999; active = hit-call score of the fitted dose curve at least 0.9, where 1 is the maximum;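 also: antagonists lower the DHT-driven ratio of nucleolar to cytoplasmic red signal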). The essentials:
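High-content imaging of red fluorescence ratio, nucleoli versus cytoplasm, in U2OS expressing AR-RFP and TIF2-GFP, fitted relative to DHT. Compounds tested once at 20 uM final, then 0.195 to 50 uM final in serial dilution.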

The target is the same in assay [7]. Description: UPITT_HCI_U2OS_AR_TIF2_Nucleoli_Cytoplasm_Ratio_Agonist: University of Pittsburgh U2OS Androgen Receptor-Transcriptional Intermediary Factor 2 (AR-TIF2) Agonism High Content Imaging Assay for Ratio of Nucleoli Translocation and Cytoplasm (AID 2284000; active = hit-call score of the fitted dose curve at least 0.9, where 1 is the maximum;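 also: hits raise the red nucleolar to cytoplasm ratio above vehicle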). The method, boiled down: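 Human osteosarcoma U2OS line, AR-RFP plus TIF2-GFP; compounds 0.195–50 uM final, 0.5% DMSO. Readout: nucleolar/cytoplasmic RFP ratio by HCI, positive direction vs DMSO baseline.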

Assay [8] in a line: CCTE_Harrill_HTTr_CellCount_MCF7: CCTE's Cell Proliferation Assessment for the High-Throughput Transcriptomics (HTTr) Platform, Harrill Lab (AID 2284012; active = hit-call score of the fitted dose curve at least 0.9, where 1 is the maximum;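 also: cells exposed to compound for six hours; intended direction is loss of nuclei count meaning fewer cells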). The essentials:
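Cell count from high-content imaging of Hoechst-labeled nuclei serves as viability/growth readout. Chemicals were applied to MCF-7 cells in eight concentrations for six hours, with fitting in both directions relative to DMSO.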

In another assay the test system is DIO1 (gene 1733). Briefly: CCTE_GLTED_hDIO1: CCTE's human Deiodinase 1 (DIO1) Inhibition Assay, Great Lakes Toxicology and Ecology Division (GLTED) Lab (AID 2283987; active = hit-call score of the fitted dose curve at least 0.9, where 1 is the maximum;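 also: isolated human DIO1 enzyme in a cell-free setup rather than cells; enzyme activity read as free iodide liberated from substrate via Sandell-Kolthoff colorimetry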). The method, boiled down:
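Inhibition read as reduced iodide release: after 3 h of human DIO1 with chemical, free iodide is quantified colorimetrically (Sandell-Kolthoff cerium/arsenic reaction). Triplicate plates, DMSO baseline.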

Assay [9] has as its target Retinoic acid receptor RXR-alpha (Homo sapiens) (UniProt P19793). Briefly: TOX21_TR_RXR_BLA_Antagonist_Followup_ratio: Tox21 Thyroid Hormone Receptor beta Retinoid X Receptor alpha (RXRa) Antagonism Beta-lactamase (BLA) Follow-Up Assay, Ratio (AID 2283972; active = hit-call score of the fitted dose curve at least 0.9, where 1 is the maximum). The essentials:
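After 5 h attachment at 37C, HEK293T RXRa-bla cells (2,500/well, 2% charcoal-stripped FBS, no phenol red) received compounds at 11 concentrations in triplicate for 16 h. Beta-lactamase read as 460:530 nm ratio after 2 h RT substrate loading.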

A short description of assay [10]: TOX21_TR_RXR_BLA_Antagonist_Followup_viability: Viability Assessment in the Tox21 Thyroid Hormone Receptor beta Retinoid X Receptor alpha (RXRa) Antagonism Beta-lactamase (BLA) Follow-Up Assay (AID 2283979; active = hit-call score of the fitted dose curve at least 0.9, where 1 is the maximum). The essentials:
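RXRa-bla HEK293T cells (2,500/well, phenol red-free DMEM, 2% charcoal-stripped FBS) were attached 5 h, then exposed to compounds at 11 concentrations in triplicate for 16 h at 37C. Viability measured by CellTiter-Glo ATP luminescence, bidirectional fitting versus DMSO.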

Assay [11] in a line: CCTE_Shafer_MEA_acute_spike_number: CCTE's Neural Acute Assay for Total Number of Spikes, Shafer Lab (AID 2284008).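 As to AC50: curve fitted for decrease in spike count so AC50 reflects inhibitors.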 The essentials: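 Total spike count from 40 min recordings before and during compound exposure (0.03-40 uM), given as per-well percent change. Cortical cultures from rat, DIV 13 or 15, 37 C; adaptive detection threshold 8x rms noise.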
Assay [12] can be described thus: CCTE_Shafer_MEA_acute_firing_rate_mean: CCTE's Neural Acute Assay for Mean Firing Rate, Shafer Lab (AID 2284009).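 Also: analyzed for loss of signal so actives lower firing rate relative to DMSO.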 The essentials: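 Rat cortical neuron cultures matured to DIV 13 or 15, equilibrated 20 min at 37 C, then recorded 40 min for baseline. Compound (0.03-40 uM) added and a further 40 min recorded; percent change in mean firing rate calculated per well.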

Assay [13] in a line: CCTE_Shafer_MEA_acute_burst_number: CCTE's Neural Acute Assay for Single-Electrode Bursts, Shafer Lab (AID 2284013). The essentials:
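Percent change in single-electrode burst number per well, from 40-min recordings taken before and after adding compound (0.03-40 uM) to primary rat cortical neurons on MEA plates at DIV 13 or 15, 37 C.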

Assay [14] in a line: CCTE_Shafer_MEA_acute_burst_duration_mean: CCTE's Neural Acute Assay for Mean Burst Duration, Shafer Lab (AID 2284014).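 Also: hits are decreases in mean burst duration relative to DMSO controls.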 The method, boiled down:
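Rat cortical cultures, DIV 13/15; 40 min baseline, then 40 min with compound (0.03-40 uM), 37 C. Spikes: 300-5000 Hz band-pass, 8x rms threshold. Read-out: % change in mean single-electrode burst duration, DMSO-referenced, loss direction.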

The nature of assay [15]: CCTE_Shafer_MEA_acute_per_burst_spike_number_mean: CCTE's Neural Acute Assay for Average Number of Spikes Per Burst, Shafer Lab (AID 2284015).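 Also: hits are decreases in mean spikes per burst versus baseline.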 The essentials:
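Rat primary cortical neurons on 48-well MEAs (DIV 13 or 15) were treated with 0.03-40 uM compound at 37 C. Mean spikes per burst over 40 min were recorded before and after exposure and expressed as percent change from baseline, relative to DMSO.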

The nature of assay [16]: CCTE_Shafer_MEA_acute_interburst_interval_mean: CCTE's Neural Acute Assay for Mean Interburst Interval, Shafer Lab (AID 2284016).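 Also: percent change of mean interburst interval versus each well's own pre-dose baseline; curves fitted for decrease in interburst interval relative to DMSO.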 The method, boiled down:
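Rat primary cortical neurons on 48-well MEAs at DIV 13 or 15 were exposed acutely to 0.03-40 uM. Spikes detected at 8x rms noise, 37 C. Mean interburst interval from 40 min recordings expressed as percent change from 40 min pre-treatment baseline.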

Assay [17] is described as follows: CCTE_Shafer_MEA_acute_burst_percentage_mean: CCTE's Neural Acute Assay for Percentage of Spikes in a Burst, Shafer Lab (AID 2284017).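 As to AC50: curve fitted for loss of signal so potency reflects decreased burst percentage.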 The essentials: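 Primary rat cortical neurons on 48-well MEA plates, treated on DIV 13 or 15 at 0.03-40 uM. Spikes detected at 8x rms noise at 37C; percent change from 40-min baseline to 40-min post-dose recording, fitted versus DMSO.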

Assay [18] is described as follows: CCTE_Shafer_MEA_acute_burst_percentage_std: CCTE's Neural Acute Assay for Standard Deviation of Burst Percentage, Shafer Lab (AID 2284018).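 Also: fitted in the negative direction so actives lower burst percentage SD.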 The essentials: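 Rat primary cortical neurons on 48-well MEAs, DIV 13 or 15, 37 C. 40-min baseline then 40-min recording with compound (0.03-40 uM); well-level SD of per-electrode burst spike percentage, expressed as percent change from baseline.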

A short description of assay [19]: CCTE_Shafer_MEA_acute_per_network_burst_spike_number_mean: CCTE's Neural Acute Assay for Average Number of Spikes in a Network Burst, Shafer Lab (AID 2284019).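 As to AC50: curve fitted for loss of signal so actives reduce spikes per network burst.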 The method, boiled down: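 Rat cortical cultures, DIV 13/15; spike threshold 8x rms noise, 300-5000 Hz band-pass, 12.5 kHz sampling; wells need >/= 10 active electrodes. Compound 0.03-40 uM, 40 min, 37 C; % change vs own baseline, DMSO negative control.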

SMILES strings stand for the structures. Inconclusive results are not listed. Calls of active or inactive are those of the source. The calls were made as follows, unless noted: active = hit-call score of the fitted dose curve at least 0.9, where 1 is the maximum; inactive = score below 0.9.

Ratio of Nucleoli Translocation and Cytoplasm, AR (gene 367), sequence (P10275 whole entry, looked up): as the sequence (P10275 whole entry, looked up, the tested form may be a part) above

Turning to `C[C@H](CCC(=O)NCC(=O)O)[C@H]1CC[C@H]2[C@@H]3[C@H](O)C[C@@H]4C[C@H](O)CC[C@]4(C)[C@H]3C[C@H](O)[C@]12C`, the outcome in [1], in [2], in [3] and in assay [4] was inactive.

In the case of `CC(C=O)Cc1ccc(C(C)(C)C)cc1` (configuration not stated), the compound was called inactive in assay [5], in [6], in [7], in assay [3] and in assay [8].

For the compound `Oc1ccc2cc(SSc3ccc4cc(O)ccc4c3)ccc2c1`, the AC50 with DIO1 (gene 1733) is 2.62 µM (active).

As for `Oc1c(Cl)cc(Cl)c(Cl)c1Cc1c(O)c(Cl)cc(Cl)c1Cl`, the result in assay [9], in assay [3], in [13], in assay [14], in [18] and in assay [19] was inactive. Also, the AC50 is 33.3 µM (active) in assay [10]; 0.266 µM (active) in assay [11]; 0.266 µM (active) in assay [12]; 0.155 µM (active) in assay [15]; 0.122 µM (active) in [16]; 0.163 µM (active) in assay [17].

As for `CCCCCCCCCCCCCC(=O)OCC(O)CO` (configuration not stated), the result in [7] was inactive.

As to `O=C(Nc1ccc2c(O)c(N=Nc3ccc(N=Nc4ccc(S(=O)(=O)O)cc4)cc3)c(S(=O)(=O)O)cc2c1)c1ccccc1`, the compound was classed as inactive in assay [11], in assay [12], in assay [13], in assay [14], in [15] and in assay [18]. For the same compound, in assay [19], the compound was classed as inactive. Further, the AC50 in assay [16] and in assay [17] was 15 µM (active) in each case.

Take `Cc1ccc(S(=O)(=O)Oc2ccc(N=Nc3ccc(-c4ccc(N=Nc5c(O)ccc6cc(S(=O)(=O)O)cc(S(=O)(=O)O)c56)c(C)c4)cc3C)cc2)cc1`: the call in assay [5], in assay [6] and in assay [7] was inactive.

On to `CCCCCCCCSCCO`, for which the AC50 in [5] was 59 µM (active). For the same compound, the outcome in assay [7] was inactive.

In the case of `CC(CN=Cc1ccccc1O)N=Cc1ccccc1O` (configuration not stated), the call in assay [11], in assay [12], in assay [3], in assay [4], in [8] and in [13] was inactive. Besides, the outcome in assay [14], in assay [16], in [17] and in [18] was inactive. The AC50 in assay [15] and in [19] was 15 µM (active) each time.

With `Cc1cc(C)nc(NS(=O)(=O)c2ccc(N)cc2)n1`, the outcome in [1], in [2] and in assay [3] was inactive.

As to `CCc1cc(Cc2cc(CC)cc(C(C)(C)C)c2O)c(O)c(C(C)(C)C)c1`, the values for the AC50 in [5], in assay [6] and in assay [7] were 62.2 µM (active), 50 µM (active) and 91.2 µM (active), respectively. Besides, the outcome in [3] and in [4] was inactive.

Take `CCCCC1CCC(O)CC1` (configuration not stated): the result in assay [5], in [6] and in [7] was inactive.

For `C=C1CC[C@H](O)C/C1=C/C=C1\CCC[C@]2(C)[C@@H]([C@H](C)/C=C/[C@H](C)C(C)C)CC[C@@H]12`, the AC50 with DIO1 (gene 1733) was 19.8 µM (active). Further, the result in [3], in assay [4] and in assay [8] was inactive.

On to `CC(C)CCCCCCCCCCCCCCC(=O)O`, for which the AC50 with DIO1 (gene 1733) was 72.8 µM (active). The outcome in assay [3] and in assay [8] was inactive.
